Most compounds without a hit are left out; they make up all but 1.9% or so of the library.
PP1 inh – counter-screen for PP5 inhibitors: inhibitors of human PP1-alpha; inhibition, % at 6.7 µM; 0.9% of 320,000 active; P62136; AID 2235; purified PP1alpha, OMFP fluorescence;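 active means inhibition above the mean inhibition of all tested compounds plus 3 SD, computed separately for each screening campaign, cut at about 15% in these data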
H9c2 protect – myocardial damage modulation in H9c2 cells | protection from H2O2 cell death, % at 20 µM | H9c2 cardiomyocytes, H2O2 injury protection, ATPLite, 2 h | 0.63% of 360,000 active;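 active means compounds giving at least 50% protection of heart cells from peroxide-induced death in the single-dose screen, raw or plate-pattern-corrected value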;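 further: 0% = DMSO wells with peroxide and 100% = DMSO wells without peroxide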
PP5 inh – inhibitors of human protein phosphatase 5 (PP5) | inhibition, % at 6.7 µM | purified PP5c, OMFP substrate fluorescence | P53041 | AID 1987 | 0.18% of 320,000 active;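 active means inhibition above the campaign's mean inhibition across all tested compounds plus 3 SD, cut at about 9.5% in these data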;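 further: 0% = DMSO only and 100% = 100 µM cantharidin control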
Target sequence (P53041 whole entry, looked up): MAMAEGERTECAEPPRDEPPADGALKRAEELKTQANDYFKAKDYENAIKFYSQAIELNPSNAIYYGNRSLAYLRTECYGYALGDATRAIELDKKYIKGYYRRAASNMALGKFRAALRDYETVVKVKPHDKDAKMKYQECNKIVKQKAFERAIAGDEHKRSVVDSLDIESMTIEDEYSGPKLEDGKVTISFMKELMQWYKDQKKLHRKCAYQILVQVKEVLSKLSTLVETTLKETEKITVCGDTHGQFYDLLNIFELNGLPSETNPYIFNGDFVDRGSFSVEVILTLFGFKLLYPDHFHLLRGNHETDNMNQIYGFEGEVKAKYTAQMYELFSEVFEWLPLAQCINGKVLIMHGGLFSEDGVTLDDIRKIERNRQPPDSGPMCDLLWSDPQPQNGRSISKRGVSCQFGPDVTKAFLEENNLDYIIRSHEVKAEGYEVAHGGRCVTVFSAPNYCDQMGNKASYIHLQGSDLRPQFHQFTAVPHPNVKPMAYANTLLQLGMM
ATG4B inh – blocks human ATG4B protease cleavage of LC3 substrate | Q9Y4P1 | ATG4B cleavage of LC3-PLA2, NBD-HPC fluorescence, 1 h | inhibition, % at 8.33 µM | 0.51% of 340,000 active; in the data active means inhibition above about 40%
An asterisk follows results filed as active; nt = no result shown; ! = not confirmed by another sample.

SMILES	PP1 inh	H9c2 protect	PP5 inh	ATG4B inh
Cc1[nH]n(-c2ccccc2)c(=O)c1C=Nc1cccc(F)c1	2.8	3.7	0.0	2.8
O=C(NNC(=O)c1ccccc1O)c1ccc(S(=O)(=O)Nc2ccccc2)cc1	-3.0	58.1*	-0.2	-0.4
Cc1cccc2sc(NNC(=O)c3cc(=O)c4ccccc4o3)nc12	3.6	11.3	1.0	5.9
CCN1CCN(C(CNS(=O)(=O)c2ccc(F)cc2)c2cccnc2)CC1 (centres undefined)	-3.8	0.4	1.8	-5.7
CC1CN(C(=O)NCc2ccccc2)c2cc(Cl)ccc2O1 (centres undefined)	nt	-2.4	nt	13.4
Cc1ccc(C)c(N(CC(=O)N/N=C/c2ccc(-c3ccc([N+](=O)[O-])cc3)o2)S(=O)(=O)c2ccccc2)c1	2.9	0.2	1.9	5.4
Cc1cc(C)c2[nH]c(=O)c(CN(Cc3cccs3)C(=S)NCc3ccco3)cc2c1	15.8*	-11.6	1.9	-1.1
CCCOc1ccc(C(=O)NCCO)cc1	-6.7	4.7	-1.9	-2.3
CCOc1cc(/C=C(\C#N)C(=O)Nc2ccc(S(N)(=O)=O)cc2)ccc1OCCN1CCOCC1	-4.2	55.8*	-0.3	-10.0
Cc1cccc(NC(=O)COn2nnc3ccc(S(C)(=O)=O)cc32)c1	-2.9	8.0	-1.5	-3.8
Cn1c(=O)c2c(nc(Cl)n2CCOc2ccccc2)n(C)c1=O	16.1*	-1.0	-1.3	-0.7
CC(C)CN1C(=O)c2ccc(NC(=O)c3cccs3)cc2C1=O	6.3	-8.8	0.4	-7.8
CN1C(=O)CSc2ccc(NC(=O)Nc3ccccn3)cc21	1.6	59.2*	0.7	-0.9
CN(C)C(=O)CSC1c2ccccc2C(=O)N1c1ccccc1 (centres undefined)	1.3	1.3	0.9	-0.1
CC(C)=CCc1c(O)ccc2c1OC(c1ccc(O)c(O)c1)CC2=O (centres undefined)	1.1	53.9*	2.7	-15.0
CCn1ccnc1CN(C)C(=O)C1CCC(=O)N(Cc2cccc(C(F)(F)F)c2)C1 (centres undefined)	-4.5	-0.4	-1.4	8.1
O=C(CSCc1ccc(Cl)cc1)NCCSCc1ccco1	-5.2	6.6	-3.6	3.6
CC(C)(C)NS(=O)(=O)c1ccc(CCC(=O)NCc2ccccn2)cc1	1.9	5.9	1.2	-4.7
CC1(C)CC2C1CCC1(O)CC2(C)CCC1N(O)c1ccc(C(=O)NCCO)cn1 (centres undefined)	-1.7	50.8*	1.7	0.9
Nn1c(SCC(=O)N2CCOCC2)nnc1-c1cccnc1	-3.2	11.4	-2.6	-3.2
COc1ccc(NC(=O)CCCc2nc3ccccc3c(=O)[nH]2)cc1Cl	nt	57.4*	nt	-6.5
Cc1c(O)c(CN2CCCCC2)cc2c1oc(=O)c1ccccc12	-3.9	51.6*	2.3	-2.4
Cc1ccccc1NC(=O)CN1C(=O)S/C(=C\c2cccn2-c2cccc(C(=O)O)c2)C1=O	1.3	4.2	3.7	26.7
Cc1ccccc1NC(=O)c1cc(-c2ccco2)nc2ccccc12	nt	1.4	nt	4.0
Cc1ccc2ccc(C(Nc3ccccn3)c3ccccc3)c(O)c2n1 (centres undefined)	9.6	87.8*	3.5	-7.3
SMILES	PP1 inh	H9c2 protect	PP5 inh	ATG4B inh
COc1ccc2sc(-c3ccc(N(C)C)cc3)c(-c3cnc(OC)nc3)c2c1	-1.6	-0.2	0.2	-2.8
Cc1ccc(C(C(=O)NCc2ccccc2)N(Cc2cccs2)C(=O)c2ccc3c(c2)OCCO3)cc1 (centres undefined)	12.9	55.8*	2.5	1.0
COc1cccc(Nc2nc3ccccc3n3cnnc23)c1	-2.5	86.4*	1.5	-21.5
C=CCn1c(CNc2ccccc2)nnc1SCC(=O)N/N=C/c1ccc(O)cc1O	1.6	85.1*	-0.1	-10.0
Cc1cccc(C(=O)N2CCN(CCNC(=O)C(=O)Nc3ccc(F)cc3)CC2)c1	8.5	0.8	2.0	-4.1
Cc1cc(=O)n2[nH]c(-c3ccsc3-n3c(C)ccc3C)cc2n1	16.1*	-3.1	3.0	3.2
COc1cccc(NC(=O)CN(C)C(=O)CC(NC(=O)c2ccccc2Cl)c2ccccc2)c1 (centres undefined)	-0.3	-2.0	5.8	-4.3
COc1ccc(-n2nc(C(=O)NCC(=O)Nc3ccc(F)cc3)c3ccccc3c2=O)cc1	1.0	13.4	6.2	-0.1
COC(=O)CCC(=O)OC1(C)C(=O)C=C2C=C(C3CC3)N(C3CCCCC3)C=C2C1=O (centres undefined)	4.6	4.5	7.8	-1.8
O=C(C[n+]1ccccc1)NNc1ccccc1	-1.0	3.4	4.5	-10.1
CCN(CC)S(=O)(=O)c1ccc(Cl)c(NC(=S)NC(=O)C2CCCC2)c1	10.4	-27.6	5.2	6.3
CCOc1ccccc1CNC(=O)Cn1ccc2cc(S(=O)(=O)N3CCC(C)CC3)ccc21	3.5	-7.5	4.0	-7.4
Cc1ccc(S(=O)(=O)Nc2ccc(O)c3ncccc23)cc1	-0.2	51.5*	0.2	5.6
O=C(OCc1nnc(-c2ccc(Cl)cc2)o1)c1ccncc1	-1.8	2.0	1.7	-9.6
CCCc1cc(=O)oc2c(CNc3ccc(OCC)cc3)c(O)ccc12	-0.5	59.4*	0.6	-11.3
COc1ccc2[nH]c(=O)c(CN(Cc3ccco3)C(c3nnnn3Cc3ccccc3)C(C)C)cc2c1 (centres undefined)	0.1	51.0*	4.2	-1.8
C#CCOCCOCCOCCNc1nc(N2CCOCC2)nc(N2CCN(C(=O)[C@H](Cc3cc4ccccc4[nH]3)n3cc([C@@H](N)C(C)CC)nn3)CC2)n1 (some centres undefined)	4.1	13.7	1.9	-23.4
